The list is not random: actives were taken first. Their share in the collection is about 3.4%.
MITF inh: human MITF inhibition, primary screen | AlphaScreen MITF homodimerization, bead proximity signal | AID 1259374 | O75030 | inhibition, % at 2.6 µM | 650,000 tested, 0.91% active; in the data active means inhibition above about 50%
TEAD-YAP inh: TEAD-YAP interaction inhibition; 640,000 tested, 1.4% active; inhibition, % at 9.12 µM; AID 1259422; HEK-TIYL cells, TEAD-Gal4/YAP UAS-luciferase luminescence; in the data active means inhibition above about 32%
GPR151 ag: activators of human GPR151. AID 1508602. Q8TDV0. activation, % at 11.2 µM. 650,000 tested, 1% active. PathHunter beta-arrestin GPR151 cells, luminescence; in the data active means activation above about 4.9%
FBW7 act: activators of human E3 ligase FBW7 | normalized activity (activation), % at 26.1 µM | Q969H0 | 650,000 tested, 0.13% active | AID 1259310 | AlphaScreen FBW7–phospho-cyclin E peptide binding, activator screen; in the data active means normalized activity above about 1.9%;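 further: purified mutant Fbw7 with reduced substrate affinity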
Target sequence (Q969H0 whole entry, looked up): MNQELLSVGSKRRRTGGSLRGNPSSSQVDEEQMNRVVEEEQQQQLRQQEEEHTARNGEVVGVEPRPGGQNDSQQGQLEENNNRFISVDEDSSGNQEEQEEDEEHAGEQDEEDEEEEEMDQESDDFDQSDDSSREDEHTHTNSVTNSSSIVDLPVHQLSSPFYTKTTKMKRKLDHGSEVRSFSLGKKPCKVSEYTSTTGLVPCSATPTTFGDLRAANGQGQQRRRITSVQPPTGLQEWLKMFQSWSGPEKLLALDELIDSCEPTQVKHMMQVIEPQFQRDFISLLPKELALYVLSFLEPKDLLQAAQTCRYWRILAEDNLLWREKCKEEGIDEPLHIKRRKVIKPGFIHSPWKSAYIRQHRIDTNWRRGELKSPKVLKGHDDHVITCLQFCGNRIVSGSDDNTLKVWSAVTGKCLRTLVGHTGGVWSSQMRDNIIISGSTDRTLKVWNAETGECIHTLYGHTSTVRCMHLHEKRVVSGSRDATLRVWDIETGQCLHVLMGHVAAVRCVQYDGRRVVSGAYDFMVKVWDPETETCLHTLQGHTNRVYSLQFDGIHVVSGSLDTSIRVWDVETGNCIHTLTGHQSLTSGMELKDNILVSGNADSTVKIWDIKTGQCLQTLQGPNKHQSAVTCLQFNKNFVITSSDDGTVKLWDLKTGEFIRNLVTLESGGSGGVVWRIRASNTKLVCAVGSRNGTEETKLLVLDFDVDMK
GPR151 confirm: human GPR151 activation, confirmation screen. shares compounds with GPR151 ag. GPR151 PathHunter beta-arrestin cells, luminescence, 90 min; % of EA-reagent control over plate median. activation, % at 11.2 µM. 6,700 tested, under 10 active. AID 1508609;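 active means mean percent activation across replicates above the confirmation screen cutoff of 4.91%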
GPR119 ag: activates human GPR119 in a GPR151 counter-screen | shares compounds with GPR151 ag | GPR119 PathHunter beta-arrestin cells, luminescence, 90 min; 0 = compound-well median, 100 = enzyme-acceptor control | activation, % at 11.2 µM | 6,700 tested, 0.3% active | AID 1508611;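 active means mean percent activation in the counterscreen above 29.09%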;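 further: counterscreen on off-target GPR119 to flag nonselective hits from the GPR151 activator screen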
Large screens that a line does not name were inactive (follow-up assays come after a bar, where shown); ! = a repeat was not active.

COCCCNC(=O)NC(CCC(C)C)c1c(-n2cccc2)sc2c1CCN(C)C2 (configuration not stated)	GPR151 ag 8.2 | GPR151 confirm inactive | GPR119 ag inactive
CC1(C)C(=O)OC(c2ccccc2)C2(CCCC2)C1=O (configuration not stated)	GPR151 ag 6.0 | GPR151 confirm inactive | GPR119 ag inactive
CCOc1cc(C=O)cc(Br)c1OC(=O)c1ccccc1[N+](=O)[O-]	none
O=C(O)c1cccc(-c2ccc(/C=N/n3cnnc3)o2)c1	none
Cc1ccc(/C=C2/SC(=Nc3cccc(C)c3)NC2=O)cc1	none
COCCNc1ncnc2ccccc12	none
NC(=O)C1(N2CCCCC2)CCN(C(=S)Nc2ccc(F)c(Cl)c2)CC1	GPR151 ag 5.1 | GPR151 confirm inactive | GPR119 ag inactive
O=C(Cc1ccccc1)N/N=C/c1ccccn1	none
CCNC(=O)c1sc2cc(C)ccc2c1Cl	GPR151 ag 6.4 | GPR151 confirm inactive | GPR119 ag inactive
Cc1ccn2c(-c3csc(Nc4ccc(S(N)(=O)=O)cc4)n3)c(C)nc2c1	none
CCN1CCN(Cc2ccc(OC)c3ccccc23)CC1	none
CCOc1ccc2c(-c3cc4cc(Br)ccc4oc3=O)cc(=O)oc2c1	GPR151 ag 7.9 | GPR151 confirm inactive | GPR119 ag inactive
CCN1CCN(CC(=O)Nc2ccc(C(C)=O)cc2)CC1	GPR151 ag 7.5 | GPR151 confirm inactive | GPR119 ag inactive
NC(=O)c1cc(F)ccc1Nc1ccnc(Nc2ccc(N3CCOCC3)cc2)c1	none
O=C(CSc1nc2cc(Cl)ccc2s1)Nc1ccc(Cl)cc1	none
CC(NC(=O)c1cccc(Br)c1)C1CCCO1 (configuration not stated)	none
COc1ccc(C(=O)N/N=C/c2ccco2)cc1	GPR151 ag 6.9 | GPR151 confirm inactive | GPR119 ag inactive
COc1cc(-c2cn[nH]c2)cc2c(=O)[nH]c(C(N)c3ccc(Cl)cc3)nc12 (configuration not stated)	none
Oc1ccccc1CNc1cc2c(cc1Br)OCCO2	GPR151 ag 19 | GPR151 confirm inactive | GPR119 ag inactive
CC(=O)Nc1ccc(NC(=O)CSc2nnc(-c3ccncc3)n2N)cc1	GPR151 ag 5.5 | GPR151 confirm inactive | GPR119 ag inactive
COc1cc(OC)cc(C(=O)N2CCN(Cc3c[nH]c4ccccc34)CC2)c1	none
CC(=O)Nc1ccc(N/C(=N\c2nc(C)cc(C)n2)NC(=O)c2ccccc2)cc1	none
Brc1ccc2c(ccc[n+]2C/C=C/c2ccccc2)c1	GPR151 ag 6.2 | GPR151 confirm inactive | GPR119 ag inactive
O=C(Cn1cc(/C=C2\SC(=S)NC2=O)c2ccccc21)NCc1cccs1	GPR151 ag 6.8 | GPR151 confirm inactive | GPR119 ag inactive
Cc1nnc2c(N3CCN(c4ccccn4)CC3)nc3ccccc3n12	GPR151 ag 6.2 | GPR151 confirm inactive | GPR119 ag inactive
CC(C)n1c(-c2ccc(C(N)=O)cc2)nc2c(NCCO)ncnc21	none
CN1CCN(C(=O)c2ccc(-c3ccco3)nc2N(C)C)CC1	none
CC1(C)C=C(c2ccc(O)cc2)CC(C)(C)N1	GPR151 ag 5.6 | GPR151 confirm inactive | GPR119 ag inactive
COc1ccc(OC)c(N=C(C)c2c(C)[nH]n(-c3nc4ccccc4s3)c2=O)c1	none
Nc1c(C(F)(F)F)cc(C(F)(F)F)cc1C(F)(F)F	none
CCOC(=O)CCN(Cc1ccccc1F)S(=O)(=O)c1ccc(C)cc1	GPR151 ag 4.9 | GPR151 confirm inactive | GPR119 ag inactive
COc1cc(NC(=S)N2CCN(c3ccccn3)CC2)cc(OC)c1	GPR151 ag 11.0 | GPR151 confirm inactive | GPR119 ag inactive
CCN(CC)c1nc(Nc2ccc(N3CCOCC3)cc2)nc(Nc2cc(OC)c(OC)c(OC)c2)n1	GPR151 ag 9.3! | GPR151 confirm inactive | GPR119 ag inactive
CCOC(=O)N1CCc2c(sc(NC(=O)c3ccc(S(=O)(=O)N(CC(C)C)CC(C)C)cc3)c2C(N)=O)C1	none
Cc1ccc2c(c1)cc(CN(Cc1cccs1)C(=O)C1CC1)c1nnnn12	GPR151 ag 5.4 | GPR151 confirm inactive | GPR119 ag inactive
O=C(NC1CC1)c1cnc(NC2CCN(Cc3ccccc3)CC2)s1	none
CCOc1ccc(-n2nnc3c(N4CCN(C(=O)c5c(F)cccc5F)CC4)ncnc32)cc1	none
N#CCCn1cc(CNCc2ccccc2)c(-c2ccc(F)cc2)n1	none
O=C(CSCc1ccccc1)N1CCC(Cc2ccccc2)CC1	GPR151 ag 6.0 | GPR151 confirm inactive | GPR119 ag inactive
COc1ccc2c(CNC3CCCCCCC3)c(C(=O)O)[nH]c2c1	none
Cc1ccc(Nc2nc(N3CCOCC3)nc(C)c2[N+](=O)[O-])cc1Cl	none
N#C/C(=C\c1cn(Cc2ccccc2)c2ccccc12)C(=O)NC1CC1	GPR151 ag 5.2 | GPR151 confirm inactive | GPR119 ag inactive
COc1ccc(C(=O)N(C)c2ccccc2)cc1S(=O)(=O)N1CCCC1	GPR151 ag 5.2 | GPR151 confirm inactive | GPR119 ag inactive
Cc1ccc(C2=CC(c3ccccc3)n3nnnc3N2)cc1 (configuration not stated)	GPR151 ag 7.3 | GPR151 confirm inactive | GPR119 ag inactive
COC(=O)c1ccccc1NC(=S)N1CCC(NC(=O)c2ccco2)CC1	none
O=C(COc1ccccc1)Nc1ccc2oc(-c3ccccc3)nc2c1	GPR151 ag 6.3 | GPR151 confirm inactive | GPR119 ag inactive
O=C(NC1=Nc2cccc3cccc1c23)c1ccc([N+](=O)[O-])cc1	GPR151 ag 5.5 | GPR151 confirm inactive | GPR119 ag inactive
COc1ccc(C)cc1NC(=O)c1sc2nc3n(c(=O)c2c1C)CCCC3	none
CC1CCN(C(=O)C2=CC(c3cccs3)=NS(=O)(=O)N2C)CC1	GPR151 ag 5.4 | GPR151 confirm inactive | GPR119 ag inactive
C#CCN(Cc1ccco1)C(=O)CC1(c2ccccc2F)CC(=O)N(CCOC)C1=O (configuration not stated)	GPR151 ag 6.7 | GPR151 confirm inactive | GPR119 ag inactive

Bioassay records deposited in PubChem by The Scripps Research Institute Molecular Screening Center.
